Here are results for 22 compounds from PubChem BioAssay (NCI).

This is part of a sample that, as a whole, favours compounds with a hit. Of some 79,000 tested, about 15% had one in any assay. Unmarked numbers belong to inactive results. Activity calls are given as the source filed them. Rule as the data show it: active = growth inhibition above about 70%; inactive = the rest.

The nature of the first test: NCI Yeast Anticancer Drug Screen. Data for the cln2 rad14 strain (AID 165).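 Also: 0% = growth equal to vehicle treated cultures.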 Particulars: S. cerevisiae cln2 rad14 strain, at 5.0 µM (retest, dose inferred, filed as 0.5), hits give high values. As to the method:
Growth inhibition of yeast strains with defined genetic alterations is measured as a screen for potential anti-cancer activity. Selected strains with alterations in DNA damage repair or cell cycle control were exposed to compounds and growth inhibition was measured relative to vehicle treated controls. The strain used in this assay is cln2 rad14
As for `CC(C=O)[Se]c1ccccc1` (configuration not stated), the growth inhibition is -9%.
The same measure, in the same setting: the figure for `O=C1C=C(N2CC2)C(=O)C(N2CC2)=C1N1CC1` is 99% (active).
Still for that read-out and setting: the result for `C/C(=C\c1ccccc1)[N+](=O)[O-]` reads 11%.
The same measure, in the same setting: the result for `O=C1CC2CCCC(C1)N2Cc1ccccc1` reads -69%; that for `C[CH2][Hg]`, 99% (active).
Regarding `CC[C@@H]1C(=O)OC[C@@H]1Cc1cncn1C`, the growth inhibition was -27%.
Turning to `COc1cc(/C=C(/C)[N+](=O)[O-])c([N+](=O)[O-])cc1OC`, the growth inhibition is 3%.
Same read-out and setting: the figure for `CCOC(=O)c1[nH]cnc1/N=N/N(C)N` is 28%.
`OC1C2[C@@H](O)CCCN2C[C@@H](O)[C@H]1O` (some centres not stated): the growth inhibition was 5%.
For the compound `CC(CCC/C=C/CCCN(C)C(=N)N)CC(C)C1OC(=O)C(C)C(O)/C=C/C(C)C(O)C(C)C(O)C(C)C(O)CCCC(O)CC2(O)OC(CC(OC(=O)CC(=O)O)CC(O)CC(O)C(C)C(O)/C=C/C=C/C1C)CC(O)C2O` (configuration not stated), the growth inhibition is 21%.

Staying with this test, now noted: S. cerevisiae cln2 rad14 strain, at 50.0 µM (retest, dose inferred, filed as 5.0), hits give high values.
With `CC(C=O)[Se]c1ccccc1` (configuration not stated), the growth inhibition was 48%.
Same read-out and setting: the result for `O=C1C=C(N2CC2)C(=O)C(N2CC2)=C1N1CC1` reads 98% (active); that for `C/C(=C\c1ccccc1)[N+](=O)[O-]`, 97% (active).
The same measure, in the same setting: the figure for `O=C1CC2CCCC(C1)N2Cc1ccccc1` is 47%; for `C[CH2][Hg]` it is 100% (active).
On the same count and under the same terms, the figure for `CC[C@@H]1C(=O)OC[C@@H]1Cc1cncn1C` is -90%; for `COc1cc(/C=C(/C)[N+](=O)[O-])c([N+](=O)[O-])cc1OC` it is 29%; for `CCOC(=O)c1[nH]cnc1/N=N/N(C)N` it is 81% (active).
For the compound `OC1C2[C@@H](O)CCCN2C[C@@H](O)[C@H]1O` (some centres not stated), the growth inhibition is 20%.
Still for that read-out and setting: the result for `CC(CCC/C=C/CCCN(C)C(=N)N)CC(C)C1OC(=O)C(C)C(O)/C=C/C(C)C(O)C(C)C(O)C(C)C(O)CCCC(O)CC2(O)OC(CC(OC(=O)CC(=O)O)CC(O)CC(O)C(C)C(O)/C=C/C=C/C1C)CC(O)C2O` (configuration not stated) reads 99% (active).

The test is the same for the next values; noted with them: S. cerevisiae cln2 rad14 strain, at 50.0 µM, hits give high values.
As for `CC(C=O)[Se]c1ccccc1` (configuration not stated), the growth inhibition was 48.6%.
On the same count and under the same terms, the result for `O=C1C=C(N2CC2)C(=O)C(N2CC2)=C1N1CC1` reads 99% (active); that for `CCCCC1(CCS)C(=O)NC(=O)NC1=O`, -10.1%.
On the same count and under the same terms, the figure for `C[CH2][Sn]1([CH2]C)[O]OC(c2ccccc2)[O]1` (configuration not stated) is -3.65%; for `C/C(=C\c1ccccc1)[N+](=O)[O-]` it is 46.9%; for `O=c1c2ccccc2sc2c1c(N(CCCl)CCCl)cc1ccccc12` it is 17.5%.
Same read-out and setting: the result for `CC(C)CC(=O)[O-].N.N.N.N.N.[Co+3].[O-][Cl+3]([O-])([O-])[O-]` reads 21.8%.
As for `O=C1CC2CCCC(C1)N2Cc1ccccc1`, the growth inhibition was 37.5%.
Still for that read-out and setting: the result for `CO[C@H]1C[C@H](O[C@H]2CC[C@]3(C=O)[C@H]4CC[C@]5(C)[C@@H](C6=CC(=O)OC6)CC[C@]5(O)[C@@H]4CC[C@]3(O)C2)O[C@H](C)[C@H]1O[C@@H]1O[C@H](CO)[C@@H](O)[C@H](O)[C@H]1O` reads 12.2%.
Consider `O=C(COc1ccc(Cl)c(Cl)c1)Nc1ccc[n+](Cc2ccc(S(=O)(=O)F)cc2Cl)c1`, for which the growth inhibition is 58.2%.
The same measure, in the same setting: the result for `C[CH2][Hg]` reads 59.3%.
On the same count and under the same terms, the figure for `O=Cc1ccccc1O.[Pr]` is 8.4%; for `CC(=O)OC1CC(OC2C(O)CC(OC3C(O)CC(OC4CCC5(C)C(CCC6C5CC(O)C5(C)C(C7=CC(=O)OC7)CCC65O)C4)OC3C)OC2C)OC(C)C1OC1OC(CO)C(O)C(O)C1O` (configuration not stated) it is 5%.
The same measure, in the same setting: the result for `Cc1ccc(N2CC=C(c3ccccc3)OP2(=O)N(CCCl)CCCl)cc1` (configuration not stated) reads 80.7% (active); that for `CC[C@@H]1C(=O)OC[C@@H]1Cc1cncn1C`, 26%; that for `COc1cc(/C=C(/C)[N+](=O)[O-])c([N+](=O)[O-])cc1OC`, 14.8%.
For `CCOC(=O)c1[nH]cnc1/N=N/N(C)N`, the growth inhibition was 89.2% (active).
On the same count and under the same terms, the result for `CN(C)CCc1ccc(Cl)cc1Cl` reads 6.6%; that for `OC1C2[C@@H](O)CCCN2C[C@@H](O)[C@H]1O` (some centres not stated), 8.4%.
On the same count and under the same terms, the result for `C/C=C/C(C)C1(CC)C(=O)NC(=S)NC1=O` (configuration not stated) reads 10.6%.
Still for that read-out and setting: the figure for `NCCN.O=C([O-])C(=O)[O-].O=C([O-])C(=O)[O-].[Co+3].[K+]` is 16.8%; for `CC(CCC/C=C/CCCN(C)C(=N)N)CC(C)C1OC(=O)C(C)C(O)/C=C/C(C)C(O)C(C)C(O)C(C)C(O)CCCC(O)CC2(O)OC(CC(OC(=O)CC(=O)O)CC(O)CC(O)C(C)C(O)/C=C/C=C/C1C)CC(O)C2O` (configuration not stated) it is 92.2% (active).
